We go through 15 compounds from PubChem BioAssay (NCI).

SMILES strings stand for the structures. This is part of a sample that, as a whole, favours compounds with a hit. Of some 83,000 tested, about 20% had one in any assay.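 96-well plates, one dose, 48 hours. Percent growth reported; active if below 10.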 A number with no mark means an inactive call. Activity calls are given as the source filed them.

Some test systems named below: HT29 colon; SNB-75 CNS; SNB-19 CNS; U251 CNS; SK-MEL-5 melanoma; UACC-62 melanoma; LOX IMVI melanoma; SK-MEL-28 melanoma; SK-MEL-2 melanoma.
Assay in all cases: NCI-60 one-dose screen, 48 h (100 = growth as untreated, 0 = no growth, -100 = all killed)
Common to all, as to conditions: 10 µM unless noted

Take `Cc1cc(NC(=O)Nc2cc(Cl)ccc2C)no1`: the growth in the assay on HT29 colon was 106%; in the assay with SNB-75 CNS, 76.8%; in the assay on SNB-19 CNS, 110%; in the assay with U251 CNS, 108%; in the assay on SK-MEL-5 melanoma, 102%; in the assay with UACC-62 melanoma, 91.1%. Moreover, the figures for the growth in the assay with LOX IMVI melanoma, in the assay with SK-MEL-28 melanoma and in the assay on SK-MEL-2 melanoma were 99.3%, 142% and 116%, respectively.
As for `O=C1OCC/C1=C\OCCCO/C=C1\CCOC1=O`, the growth with HT29 colon is 105%; in the assay with SNB-75 CNS, 97.1%; in the assay on SNB-19 CNS, 104%; in the assay with U251 CNS, 99.6%; with SK-MEL-5 melanoma, 105%; with UACC-62 melanoma it was 91%. Moreover, the growth was 98.8% in the assay on LOX IMVI melanoma, 125% with SK-MEL-28 melanoma and 104% in the assay on SK-MEL-2 melanoma.
On to `O=C(/C=C/c1cc2ccccc2[nH]c1=O)c1ccc(Cl)cc1`, for which the growth with HT29 colon is 6.1% (active); with SNB-75 CNS it was 16.8%; in the assay on SNB-19 CNS, 47.6%; in the assay with U251 CNS it was 24.8%; in the assay on SK-MEL-5 melanoma, 56.2%; with UACC-62 melanoma it was 31.4%. Further, the growth in the assay with LOX IMVI melanoma is -69.2% (active); in the assay with SK-MEL-28 melanoma, 80.1%; in the assay on SK-MEL-2 melanoma it was 18.8%.
As to `O=C(Nc1ncc([N+](=O)[O-])s1)c1cccc([N+](=O)[O-])c1`, the growth in the assay with HT29 colon is 51.4%; in the assay on SNB-75 CNS it was 30.3%; with SNB-19 CNS, 32.8%; with U251 CNS, 52%; with SK-MEL-5 melanoma it was -14.2% (active); with UACC-62 melanoma, 9.35% (active). Also, the growth in the assay with LOX IMVI melanoma was 52.1%; in the assay on SK-MEL-28 melanoma it was 56.8%; with SK-MEL-2 melanoma, 16.9%.
Turning to `COc1ccc(-c2nn(-c3ccccc3)cc2/C=C2\SC(=S)N(CCc3ccc(O)cc3)C2=O)cc1`, the growth with HT29 colon is 101%; with SNB-75 CNS it was 81%; with SNB-19 CNS it was 93.6%; in the assay on U251 CNS, 90.5%; in the assay on SK-MEL-5 melanoma, 88.1%; with UACC-62 melanoma it was 60.3%. In addition, the values for the growth in the assay with LOX IMVI melanoma, in the assay with SK-MEL-28 melanoma and in the assay on SK-MEL-2 melanoma were 72.9%, 98.6% and 95%, respectively.
In the case of `O=C(NCCc1ccccc1)C1CCC(=O)N1Cc1ccc(Br)cc1` (stereo not given), the growth in the assay on HT29 colon is 85.6%; with SNB-75 CNS, 100%; in the assay with SNB-19 CNS, 96.7%; in the assay with U251 CNS, 96.7%; in the assay with SK-MEL-5 melanoma it was 101%; with UACC-62 melanoma, 95.4%. The growth in the assay with LOX IMVI melanoma was 97.8%; with SK-MEL-28 melanoma, 99.7%; with SK-MEL-2 melanoma, 96.1%.
Turning to `Oc1ccc(-c2nn(-c3ccccc3)cc2-c2nc3ccccc3s2)cc1`, the growth with HT29 colon was 112%; in the assay with SNB-75 CNS it was 101%; with SNB-19 CNS it was 93.9%; in the assay with U251 CNS, 94%; in the assay on SK-MEL-5 melanoma, 92.3%; with UACC-62 melanoma, 88.1%. For the same compound, the growth in the assay on LOX IMVI melanoma was 78.4%; with SK-MEL-28 melanoma, 117%; in the assay on SK-MEL-2 melanoma, 135%.
In the case of `CC1=C(C(=O)Nc2ccccc2)C(c2ccc3c(c2)OCCO3)NC(=O)N1` (stereo not given), the growth was 108% in the assay with HT29 colon; 102% with SNB-75 CNS; 99.6% in the assay on SNB-19 CNS; 105% with U251 CNS; 101% in the assay on SK-MEL-5 melanoma; 101% in the assay on UACC-62 melanoma. In addition, the growth is 94.7% in the assay on LOX IMVI melanoma, 111% in the assay with SK-MEL-28 melanoma and 125% in the assay on SK-MEL-2 melanoma.
As for `Cc1cc(N2CCOCC2)nc(N2CCOCC2)n1`, the growth with HT29 colon was 103%; in the assay on SNB-75 CNS, 94.4%; in the assay on SNB-19 CNS, 99.7%; in the assay on U251 CNS, 102%; with SK-MEL-5 melanoma, 102%; in the assay with UACC-62 melanoma it was 99%. Further, the growth with LOX IMVI melanoma was 104%; in the assay on SK-MEL-28 melanoma it was 113%; in the assay with SK-MEL-2 melanoma it was 90.6%.
Take `CSC1=Nc2c(c(C)c(-c3ccccc3)n2CCCN2CCCCC2)C2=NC(=O)C[C@H](C)N12`: the growth with HT29 colon was 21.4%; in the assay with SNB-75 CNS, 50.3%; in the assay with SNB-19 CNS it was 20.2%; with U251 CNS, 11.8%; in the assay with SK-MEL-5 melanoma, 9.86% (active); with UACC-62 melanoma, 53.7%. Also, the values for the growth with LOX IMVI melanoma, with SK-MEL-28 melanoma and in the assay on SK-MEL-2 melanoma were 42.3%, 43.2% and 62.8%, respectively.
Turning to `C[n+]1c2ccccc2c(NC2CCNCC2)c2[nH]c3ccccc3c21`, the growth in the assay with HT29 colon is 2.95% (active); in the assay on SNB-75 CNS, 7.49% (active); in the assay with SNB-19 CNS, -12.4% (active); with U251 CNS, 1.08% (active); in the assay on SK-MEL-5 melanoma, 7.09% (active); in the assay on UACC-62 melanoma, -73.3% (active). The growth in the assay with LOX IMVI melanoma is 13.2%; in the assay with SK-MEL-28 melanoma, 10.6%; in the assay with SK-MEL-2 melanoma, -46.4% (active).
On to `Cc1nc2cc(NC(=O)CN3CCN(CCN4C(=O)c5cccc6cccc(c56)C4=O)CC3)ccc2s1`, for which the growth in the assay with HT29 colon was 33.6%; in the assay with SNB-75 CNS it was 57.1%; in the assay on SNB-19 CNS, 44.7%; in the assay on U251 CNS it was 43.4%; in the assay on SK-MEL-5 melanoma it was 39.4%; in the assay on UACC-62 melanoma, 62.5%. For the same compound, the figures for the growth in the assay with LOX IMVI melanoma, in the assay on SK-MEL-28 melanoma and with SK-MEL-2 melanoma were 39.9%, 86.4% and 73%, respectively.
`CCC(=O)Nc1ccccc1C#C/C=C\C#Cc1ccccc1C(F)(F)F`: the growth was 47.9% with HT29 colon; 32.3% in the assay on SNB-75 CNS; 66.4% with SNB-19 CNS; 34.9% in the assay with U251 CNS; 60.2% in the assay with SK-MEL-5 melanoma; 38.2% with UACC-62 melanoma. The growth was 56.1% with LOX IMVI melanoma, 83.8% in the assay on SK-MEL-28 melanoma and 12.4% in the assay with SK-MEL-2 melanoma.
On to `CCOC(=O)c1c2c(c(C)n1Cc1ccccc1)-c1nc(N)ncc1CC2`, for which the growth was 115% in the assay on HT29 colon; 90.3% in the assay with SNB-75 CNS; 101% with SNB-19 CNS; 106% in the assay on U251 CNS; 105% in the assay with SK-MEL-5 melanoma; 77.2% in the assay with UACC-62 melanoma. In addition, the growth is 92.6% with LOX IMVI melanoma, 128% in the assay with SK-MEL-28 melanoma and 125% in the assay with SK-MEL-2 melanoma.
On to `COc1cc(-c2cc(C(=O)Nc3nc4ccccc4s3)nc3cc(-c4ccccc4)nn23)cc(OC)c1OC`, for which the growth in the assay with HT29 colon was 17.4%; in the assay on SNB-75 CNS, 36.6%; in the assay with SNB-19 CNS, 98.5%; in the assay on U251 CNS, 66.7%; in the assay on SK-MEL-5 melanoma, 35.5%; in the assay on UACC-62 melanoma, 67.8%. Also, the growth in the assay with LOX IMVI melanoma is 27.4%; in the assay on SK-MEL-28 melanoma it was 39.9%; in the assay on SK-MEL-2 melanoma it was 73.7%.
